# Shown are actives, neighbours in structure and some others; about 7.9% of the full set was active somewhere.
# SW480 rereplic – inducers of DNA re-replication in SW480 colon cancer cells | AID 624297 | 340,000 compounds, 1.8% hits | Potency, µM (series often up to 46.1 µM), inactives show top-dose re-replication activation, hits mostly activators | SW480 DNA re-replication, Hoechst DNA content imaging, 48 h; also: % of control where 0% means no effect; nearly all actives have a fitted effect of over 55% in size
#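 DNA re-replication was detected as more nuclei of elevated Hoechst intensity after 48 hr exposure to compound (23 nL pinned per well of 250 cells).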
# HT1080NT lethal – kills 2HG-producing HT-1080-NT fibrosarcoma cells; HT-1080-NT fibrosarcoma viability, CellTiter-Glo ATP luminescence, 48 h; Potency, µM (titrated, usually from 46.1 µM), without a hit: top-dose activity, negative = less viability, usual class: cytotoxic; 360,000 compounds, 1.6% hits; AID 686970;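 also: NT is the 2HG producing partner of a matched IDH1 knockdown line; 0% = DMSO-treated cells and -100% = media-only wells without cells; nearly all actives have a fitted effect of over 55% in size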
#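 Fibrosarcoma NT cells, 750 per well in 5% FBS RPMI, were exposed to compound for 48 hours. Viability: CellTiter-Glo luminescence.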
# MCF10A rerep – inducers of DNA re-replication in MCF 10A breast cells. MCF 10A DNA re-replication, Hoechst nuclear intensity, 48 h. Potency, µM (top dose mostly 46.1 µM), inactives show at the top dose activity, positive = re-replication, most hits filed as activators. 350,000 compounds, 2.9% hits. AID 624296; also: % of control where 0% means no effect; nearly all actives have a fitted effect of over 50% in size
# KB-V1 MDR tox – kills drug-selected multidrug resistant KB-V1 cells | 400,000 compounds, 3.4% hits | Potency, µM (series often up to 46.1 µM), hits mostly cytotoxic | KB-V1 MDR cells viability, CellTiter-Glo, 72 h; also: % is scaled to controls: 0 for no effect and ±100 for the full control effect; nearly all actives have a fitted effect of over 60% in size
#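 In this primary screen, KB-V1 cells overexpressing P-gp are incubated with library compounds (lowest to highest concentration) for 72 h at 37 degrees C before a luminescent ATP viability read.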
# KB-3-1 cytotox – kills parental KB-3-1 adenocarcinoma cells; KB-3-1 viability, CellTiter-Glo ATP luminescence, 72 h; Potency, µM (doses to about 46.1 µM), usual class: cytotoxic; 400,000 compounds, 1.4% hits; AID 1347075; also: % is scaled to controls: 0 for no effect and ±100 for the full control effect; nearly all actives have a fitted effect of over 60% in size
#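 Luminescent ATP read-out (CellTiter-Glo) measures survival of drug-naive KB-3-1 cells after 72 h compound exposure at 37 °C. Titration series was screened from lowest to highest concentration, with DMSO vehicle plates as background controls.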
# HT1080 IDH1KD tx – HT-1080 IDH1 knockdown cell toxicity (counter line) | Potency, µM (titrated, usually from 46.1 µM), for the others: top-dose activity, negative = toxicity, most hits filed as cytotoxic | HT-1080 IDH1 knockdown viability, ATP luminescence, 48 h | AID 686971 | 360,000 compounds, 2% hits;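 also: 0% = DMSO wells and -100% = cell-free medium wells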
#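 HT-1080-IDH1KD cells (IDH1 knocked down), 750/well in RPMI with 5% FBS, treated with compound 48 h at 37 degrees C. Viability by CellTiter-Glo luminescence, normalised to DMSO and no-cell wells; concentration-response curves classed.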
# Active calls of the source: *; i = inactive; ? = inconclusive; · = not tested or not shown; [ ] = remark or other dose. Calls follow the shape of the dose curve; as a rule, active = well fitted curve in the direction sought with a large enough effect; inconclusive = small, poorly fitted or top-dose-only effect, or another doubt; inactive = no such curve, though single readings can be large; an effect the other way counts as inactive or inconclusive. Potency is read from the fitted curve at half-maximal effect.
SMILES,SW480 rereplic,HT1080NT lethal,MCF10A rerep,KB-V1 MDR tox,KB-3-1 cytotox,HT1080 IDH1KD tx
COCCCn1c(=N)c(C(=O)NCc2ccc3c(c2)OCO3)cc2c(=O)n3ccccc3nc21,?,-1%,12%,?,i,10%
CC(C)(C)CC(=O)Nc1cc(S(=O)(=O)N2CCCCCC2)ccc1Cl,?,0%,?,18µM*,i,-13%
Cc1ccc(Cl)cc1NC(=O)c1ccc(Cn2cc(Cl)cn2)cc1,10%,?,?,i,i,?
O=c1[nH]ncc(NCCc2ccccc2)c1Cl,-4%,-1%,-3%,8.2µM*,?,3%
CCOC(=O)Cc1nnc2c(Nc3ccc(Cl)cc3)nc3nonc3n12,10%,?,13µM*,?,?,9.2µM*
CCOC(=O)c1cnc2ccc(OCC)cc2c1NCc1cccnc1,0%,?,23µM*,?,?,?
COc1ccccc1CCC(=O)Nc1ncc(C)s1,?,-15%,?,23µM*,?,-2%
O=C(NC1CCCCCC1)C1c2ccccc2C(=O)N1Cc1ccco1 (configuration not stated),-5%,6%,-9%,21µM*,i,9%
Nc1c(Cl)ncnc1NCCO,0%,7%,2%,?,i,5%
CCOc1cccc(-c2nnc3sc(COc4ccc(Cl)cc4)nn23)c1,-1%,8%,?,?,21µM*,-3%
COc1ccc(N2C(=O)C3CCCN3C2c2cccc(OC)c2OC)cc1 (configuration not stated),-2%,12%,17%,i,i,-9%
Cc1cc(C(=O)COC(=O)c2ccc[nH]c2=O)c(C)n1-c1ccc(F)cc1,-29%,-2%,-10%,18µM*,i,13%
CCOC(=O)c1ccc(-c2c(-c3ccc(OC)cc3)oc(=O)c3cc(OC)c(OC)cc23)cc1F,19%[9.22 µM],10%,-3%,i,i,11%
CN(C(=O)C1CCC1C(=O)O)c1nc(-c2ccc(Cl)s2)cs1 (configuration not stated),12%,0%,-10%,i,i,0%
CC(=O)/C(=C/N(C)C)C(=O)Nc1ccc(Cl)cc1Cl,?,-25%,18µM*,i,i,?
Cc1cccc(-n2cc(CNCCN3CCOC3=O)c(-c3cccc(F)c3)n2)c1,?,-19%,-8%,i,i,?
COc1ccc(N2CCN(C(CNC(=O)CC(C)(C)C)c3ccc4c(c3)OCO4)CC2)cc1 (configuration not stated),-2%,4%,3%,i,?,21%
C/C(=N\NC(=O)c1nnn(-c2nonc2N)c1-c1ccccc1)c1ccccc1O,0.82µM*,?,15µM*,i,?,1.8µM*
O=C(OCc1cccc(Cl)c1)c1cc([N+](=O)[O-])ccc1N1CCOCC1,?,-23%,?,?,?,?
C(=C\c1ccccc1)/CN1CCN(C(c2ccccc2)c2nnnn2C2CCCC2)CC1 (configuration not stated),·,?,·,i,i,?
O=C1C=C(c2ccccc2)C[C@H](c2cccs2)[C@H]1n1nnc([N+](=O)[O-])n1,2.1µM*,15µM*,?,16µM*,i,9.2µM*
c1ccc2c(c1)[nH]c1ccccc12,-8%,1%,-8%,i,i,-1%
COc1cccc(C2C3=C(N=c4s/c(=C\c5cccc(O)c5)c(=O)n42)c2ccccc2CC3)c1OC (configuration not stated),?,-23%,9%,16µM*,?,?
O=C(CSCc1ccc(Br)cc1)Nc1ccc(S(=O)(=O)N2CCOCC2)cc1,-3%,-24%,-4%,21µM*,i,-22%
COc1cc(/C=C(\C#N)c2ccccn2)ccc1OCc1ccccc1,0%,1%,-14%,i,i,5%
SMILES,SW480 rereplic,HT1080NT lethal,MCF10A rerep,KB-V1 MDR tox,KB-3-1 cytotox,HT1080 IDH1KD tx
CC(C)Cc1nc2sc3c(=O)[nH]cnc3c2c2c1CCC2,-6%,-5%,6%,16µM*,i,-6%
Cc1ccc(NC(=S)c2ccncc2)c(C)c1,?,4%,?,?,i,0%
CNCc1c(OCc2ccccc2F)ccc2ccccc12,?,18µM*,?,12µM*,i,?
COc1cc(S(=O)(=O)Nc2ccccc2N2CCCCC2)ccc1NC(C)=O,?,16µM*,18µM*,i,i,8.2µM*
c1ccc(CNc2nc(-c3ccccc3)nc3ccccc23)cc1,1%,-27%,9%,?,i,?
CC1=NN(C(=O)c2cc(C)nn2C)C(O)(C(F)(F)F)C1 (configuration not stated),0.52µM*,6%,3%,i,i,15%
COc1cccc(CN(C)CC(=O)Nc2cccc(S(N)(=O)=O)c2)c1OC,-10%,-3%,2%,i,i,-5%
O=C(COc1c(Br)cc(Br)c2cccnc12)N1CCCCC1,-9%,-15%,3%,i,i,-16%
CCCCn1c2c(c(=O)n(C)c1=O)C(CC(=O)OCC(=O)Nc1cccc(C(F)(F)F)c1)C(=O)N2 (configuration not stated),-3%,-15%,0%,i,i,-5%
COc1cccc(CN2C(=O)CCC2(C)C(=O)NC2CCCCC2)c1 (configuration not stated),-2%,0%,19%,i,i,-2%
Cc1ccccc1OCc1nc(-c2ccc(-n3cccc3)cc2)no1,-3%,27%,0%,i,i,0%
CN(Cc1ccc(F)cc1)C(=O)C(Cc1ccccc1)NC(=O)c1ccccc1 (configuration not stated),-95%,-4%,-17%,10µM*,i,1%
COC(=O)c1ccc(NC(=O)Cn2c([N+](=O)[O-])cnc2C)cc1,-10%,9%,11%,i,i,5%
O=C(O)c1ccccc1C(=O)Nc1ccc(-c2csc(-c3ccccc3)n2)cc1,1%,-4%,6%,i,i,-4%
Cc1cccc(N2CCN(c3nc4ccccc4n4cnnc34)CC2)c1C,-14%,1%,?,i,i,-1%
CC/C(O)=C1\C(=O)CCCC1=NCc1nc2ccccc2[nH]1,16%,-4%,?,i,i,-2%
CC(=O)OCC(=O)[C@@]1(O)CCC2C3CCC4=CC(=O)CC[C@]4(C)C3=CC[C@@]21C (some centres not stated),-4%,·,-3%,·,·,·
CCc1ccc(OCC(=O)Nc2ccc(-c3cc4ccccc4oc3=O)c(OC)c2)cc1,2.3µM*,?,-37%,?,?,?
